CYP2C19 inhib: blocks human cytochrome P450 2C19; P33261; CYP2C19 Supersomes, luciferin-H EGE luminescence, 30 min; inhibition, % at 5 µM; 96,000 tested, 21% active;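 active = CYP2C19 inhibition above a set limit at 5 µM in the primary screen, cut at about 50% in these data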
Mac1 fbg inh: inhibitors of human CD11b/CD18 binding to fibrinogen. P05107+P11215. K562 CD11b/CD18 adhesion to fibrinogen, ATPlite luminescence; Mn2+ added to activate the integrin. inhibition, % at 10 µM. 93,000 tested, 0.54% active. AID 1497;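 active = primary inhibition of 50% or more at 10 µM, then 40% or more on retest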
Target sequence (P05107 whole entry, looked up, other chains not shown): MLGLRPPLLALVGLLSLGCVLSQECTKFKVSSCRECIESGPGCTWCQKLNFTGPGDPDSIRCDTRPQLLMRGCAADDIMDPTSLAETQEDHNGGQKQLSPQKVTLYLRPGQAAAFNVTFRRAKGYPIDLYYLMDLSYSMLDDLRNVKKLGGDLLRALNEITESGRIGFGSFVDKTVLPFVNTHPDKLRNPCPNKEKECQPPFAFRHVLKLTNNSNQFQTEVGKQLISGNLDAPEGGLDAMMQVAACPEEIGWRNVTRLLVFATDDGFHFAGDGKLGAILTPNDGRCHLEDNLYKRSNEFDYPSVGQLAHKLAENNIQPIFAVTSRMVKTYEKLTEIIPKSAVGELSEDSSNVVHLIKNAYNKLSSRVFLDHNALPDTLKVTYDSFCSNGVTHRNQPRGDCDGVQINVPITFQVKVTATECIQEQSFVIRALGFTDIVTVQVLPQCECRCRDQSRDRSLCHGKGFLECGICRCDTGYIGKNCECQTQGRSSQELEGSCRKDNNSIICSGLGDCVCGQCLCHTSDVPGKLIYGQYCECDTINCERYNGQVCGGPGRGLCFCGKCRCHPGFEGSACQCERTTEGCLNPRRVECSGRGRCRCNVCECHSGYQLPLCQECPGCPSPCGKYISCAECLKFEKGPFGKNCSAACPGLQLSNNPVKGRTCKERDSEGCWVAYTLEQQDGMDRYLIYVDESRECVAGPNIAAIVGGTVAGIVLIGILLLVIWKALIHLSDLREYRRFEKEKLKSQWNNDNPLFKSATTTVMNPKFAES
Mac1 fbg enh: enhancers of human CD11b/CD18 binding to fibrinogen | P05107+P11215 | K562 CD11b/CD18 adhesion to fibrinogen, ATPlite luminescence | activation, % at 10 µM | 93,000 tested, 0.07% active;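 active = 10 µM primary screen giving 50% or more activity, confirmed by 40% or more on retest at that dose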
CYP2C9 inh: blocks human cytochrome P450 2C9; inhibition, % at 5 µM; P11712; CYP2C9 Supersomes, luciferin-H conversion, luminescence; 96,000 tested, 20% active; AID 777;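 active = blocking of liver enzyme CYP2C9 beyond about 50% at 5 µM, limit read from the data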
CYP2C19 activ: increases human CYP2C19 enzyme activity; 96,000 tested, under 10 active; recombinant CYP2C19, luciferin-H EGE luminescence; hits give high values; 0 = fully inhibited enzyme, 1 = untreated enzyme; AID 1025; activation factor at 5 µM; P33261;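 active = activation factor of at least 2 at 5 µM in the primary screen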
CYP2C9 activ: activators of human CYP2C9; recombinant CYP2C9, luciferin-H conversion, luminescence; hits give high values; factor 1 = untreated enzyme, 0 = blocked; activation factor at 5 µM; 96,000 tested, 1.4% active;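 active = activation factor of 2 or more for CYP2C9 at a 5 µM dose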
Each line names hits and unclear results; the compound was inactive in the other large screens. Only some compounds are listed: those with a hit (about 28% of all), similar ones and a draw of the others.

CCN(CCC(=O)O)c1ccccc1	none
O=C(O)CCCSCC(=O)Nc1ccccc1	none
Cc1sc2ncnc(OCC(=O)c3ccc(S(=O)(=O)N4CCCC4)cc3)c2c1C	CYP2C19 inhib 73, CYP2C9 inh 69
CCOC(=O)c1ccc2c(c1)NC(=O)C(N1CCN(c3ccc(OC)cc3)CC1)S2 (stereo not drawn)	none
O=C(OCC(=O)N1CCN(c2ccccc2)CC1)c1ccc2ncsc2c1	CYP2C19 inhib 73.2
C/C(CCc1ccc2c(c1)OCO2)=N\N=C1\NC(=O)CC(C(=O)Nc2ccc(Cl)cc2)S1 (stereo not drawn)	CYP2C9 inh 75 (no result: Mac1 fbg inh, Mac1 fbg enh)
C=CCN=C1SC(C)C(=O)N1S(=O)(=O)c1ccccc1 (stereo not drawn)	CYP2C19 inhib 73
O=C1Nc2ccc(S(=O)(=O)N3CCCC3C(=O)O)c3cccc1c23 (stereo not drawn)	none
CCOc1ccc(C(=O)OCC(=O)Nc2cc(C)on2)cc1OCC	none
COc1cc(C(=O)Nc2nnc(CC(=O)N3CCOCC3)s2)cc(OC)c1OC	none
COc1cc2cc(CN(C(=O)Nc3ccccc3)C3CCCC3)c(=O)[nH]c2cc1OC	CYP2C9 inh 55
CC(=O)Nc1c(C)ccc2nsnc12	none
CCOc1ccc(N/C(=C(/C(Cl)=C(Cl)Cl)[N+](=O)[O-])n2cncn2)cc1	CYP2C19 inhib 61, CYP2C9 inh 68
Cc1ccc(-n2nnnc2SC(C(=O)c2c[nH]c3ccccc23)c2ccccc2)cc1 (stereo not drawn)	none (no result: CYP2C19 inhib, CYP2C9 inh, CYP2C19 activ, CYP2C9 activ)
COc1ccccc1N1CCN(C(CNC(=O)c2ccc3c(c2)OCO3)c2cccnc2)CC1 (stereo not drawn)	none (no result: Mac1 fbg inh, Mac1 fbg enh)
CCS(=O)(=O)c1ccc2oc(SCC(=O)NC3CCCC(C)C3C)nc2c1 (stereo not drawn)	CYP2C19 inhib 52.0
CCOC(=O)CNC(=O)CSc1nc2ncc(Br)cc2[nH]1	CYP2C9 inh 64
CC(=O)N1CCc2cc(Br)cc(S(=O)(=O)NCCN3CCCCC3C)c21 (stereo not drawn)	none
CCOC(=O)C1CCN(c2c(NCc3ccc(C(=O)NCCC(C)C)cc3)c(=O)c2=O)CC1	CYP2C9 inh 59 (no result: Mac1 fbg inh, Mac1 fbg enh)
Nc1ccc(-c2n[nH]c(=O)c3ccccc23)cc1N	none
COc1ccc(C(C)=O)c(Oc2nc(CN3CCOCC3)nc3scc(-c4cccs4)c23)c1	CYP2C9 inh 51.2
CS(=O)(=O)Nc1ccc(Cc2ccc(NS(C)(=O)=O)cc2)cc1	CYP2C9 inh 52
O=C(Oc1ccc(-c2cnc3ccccc3n2)cc1)c1cccc([N+](=O)[O-])c1	CYP2C19 inhib 67
CCOc1ccc(NC(=O)c2cn(-c3ccc(OCC)cc3)c(=O)c3cc(OC)c(OC)cc23)cc1	none
COc1ccc(-n2c(-c3ccc(F)cc3)cnc2SCC(=O)NCc2ccco2)cc1	CYP2C19 inhib 92, CYP2C9 inh 94
CC1=C(C(=O)Nc2ccccc2)C(c2cccs2)n2nnnc2N1 (stereo not drawn)	none
CCC(=NCCN1CCNCC1)C1=C(O)CC(C)(C)CC1=O	none
O=C(NC1CCS(=O)(=O)C1)c1ccc(-c2ccc(Br)cc2)o1 (stereo not drawn)	none
Cc1ccc([N+](=O)[O-])cc1NC(=O)c1ccc(-c2ccccc2)cc1	CYP2C9 activ 2.2
Cn1c(SCC(=O)Nc2cc(=O)n(C)c(=O)n2C)nnc1C12CC3CC(CC(C3)C1)C2	none
CCOc1cccc(=O)c2c(C)oc(C)c12	CYP2C9 inh 95
CCN(CC)CC(C(=O)N(CC)CC)P(=O)(c1ccccc1)c1ccccc1 (stereo not drawn)	none
C[C@@]12CC(=O)NC1N(C(=O)c1cccc(C(F)(F)F)c1)C(c1ccccc1O)C2 (stereo partly drawn)	CYP2C19 inhib 56, CYP2C9 inh 69
C=C(C)CSc1nc(N)c(C#N)c(-c2ccc(C)cc2)c1C#N	CYP2C9 inh 50
O=C(c1ccc(Oc2ccccc2)cc1)c1nc2c(n1O)CCCC2	CYP2C9 inh 67.3
Cc1nc2c(-c3ccc(F)cc3)c(C)nn2c(C)c1CCC(=O)NCCN1CCOCC1	none
COc1ccc(NC(=O)c2nc3nccc(C)n3n2)cn1	none
O=C(Oc1cccc2cccnc12)c1ccc2c(c1)OCCO2	CYP2C9 activ 3.3
Cc1ccc(-c2nc3ncccn3c2Nc2ccc3c(c2)OCCO3)o1	CYP2C9 inh 52.6
Cc1cc(C(=O)CSc2nnnn2C)c(C)n1-c1ccc2c(c1)OCCO2	CYP2C19 inhib 52, CYP2C9 inh 60
COc1ccc(CCNC(=O)CSc2nc3ccccc3o2)cc1	CYP2C19 inhib 92.2, CYP2C9 inh 98.6
Fc1ccc(CNc2ccc(CNc3ncn[nH]3)cc2)cc1	CYP2C19 inhib 64.0
O=C(COc1ccc(Cl)cc1Cl)NCc1ccncc1	CYP2C19 inhib 100, CYP2C9 inh 95
CC(C)NS(=O)(=O)c1ccc(OCC(=O)Nc2cccc3ccccc23)cc1	CYP2C19 inhib 87.9, CYP2C9 inh 82.1
COc1ccccc1CNS(=O)(=O)c1cccc(S(=O)(=O)N2CCOCC2)c1	none
O=C(NCc1ccncc1)Nc1ccc(Cl)cc1Cl	CYP2C19 inhib 90, CYP2C9 inh 83 (no result: Mac1 fbg inh, Mac1 fbg enh)
Cc1cc(Nc2ccccc2)n(-c2ccccc2)n1	CYP2C19 inhib 90, CYP2C9 inh 75
Cc1ccc(CN2C(=O)CCC2C(=O)NC(C)C)cc1 (stereo not drawn)	none
C=CCSc1nc2ccccc2n1C(=O)/C=C/c1cc(OC)c(OC)c(OC)c1	CYP2C19 inhib 55, CYP2C9 inh 78 (no result: Mac1 fbg inh, Mac1 fbg enh)
CCCn1c(=O)c2ccccc2n2c(SCc3nnc(-c4ccccc4Br)o3)nnc12	CYP2C19 inhib 70, CYP2C9 inh 58
CCOc1cc(/C=C\[N+](=O)[O-])ccc1OCC(=O)Nc1ccccc1C	none
CCN(CC)CCOC(=O)C1c2ccccc2Oc2ccccc21	none
CC1=C(C(=O)Nc2ccccc2)C(c2ccc3c(c2)OCO3)C2=C(CCCC2=O)N1 (stereo not drawn)	CYP2C19 inhib 66, CYP2C9 inh 53
O=C(Nc1ccccc1Cl)N1CCN(c2ccc3nnc(-c4ccccc4)n3n2)CC1	CYP2C19 inhib 69, CYP2C9 inh 89
CCCCCCSc1nc(O)c(C2OC(=O)c3c2ccc(OC)c3OC)c(=O)n1CC (stereo not drawn)	none
Cc1csc(SCCn2c(N3CCCC3)nc3c2c(=O)[nH]c(=O)n3C)n1	none
Cc1occc1-c1nnc(SCC(=O)c2ccc(F)cc2)n1Cc1ccco1	CYP2C9 inh 60
CCOC(=O)c1c(C)oc2ccc(O)c(CN(C)C)c12	none
CCNC(=O)CSc1nc2ccccc2c(=O)n1CCCOC(C)C	CYP2C19 inhib 76, CYP2C9 inh 62

Screening data from PubChem.
